The values below come from PubChem BioAssay (Tox21).

Assay [1] concerns the target Cytochrome P450 2C19 (Homo sapiens) (UniProt P33261). Briefly: Cytochrome P450 Family 2 Subfamily C Member 19 (CYP2C19) small molecule antagonists: luciferase reporter qHTS assay (AID 1671197). Note: nearly all actives have a fitted effect of over 65% in size. As to conditions: P450-Glo CYP2C19 enzyme, luciferin luminescence, 1 h; series mostly up to 115 µM. The gist of the method: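 Inhibition of CYP2C19 was scored from loss of luminescence in a P450-Glo proluciferin substrate assay, NADPH-started and run 1 h at 37C, with ketoconazole as positive control.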

For assay [2], the target named is Cytochrome P450 2C9 (Homo sapiens) (UniProt P11712). The assay is described as follows: Cytochrome P450 Family 2 Subfamily C Member 9 (CYP2C9) small molecule antagonists: luciferase reporter qHTS assay (AID 1671198). Note: nearly all actives have a fitted effect of over 50% in size. As to conditions: P450-Glo CYP2C9 enzyme assay, luciferin luminescence; series mostly up to 115 µM. The gist of the method: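 Enzyme-substrate mix preincubated with compound 10 min at room temperature; reaction started with NADPH regeneration solution, 1 h 37C. Luminescent luciferin product read after 20 min detection reagent.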

Assay [3] deals with Cytochrome P450 1A2 (Homo sapiens) (UniProt P05177). The assay is described as follows: Cytochrome P450 Family 1 Subfamily A Member 2 (CYP1A2) small molecule antagonists: luciferase reporter qHTS assay (AID 1671199). Note: nearly all actives have a fitted effect of over 50% in size. As to conditions: P450-Glo CYP1A2 enzyme, luciferin luminescence, 1 h; series mostly up to 115 µM. The gist of the method:
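CYP1A2 turnover of a luminogenic substrate was quantified after 1 h with NADPH regeneration at room temperature. Furafylline served as positive control.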

The target of assay [4] is Voltage-gated inwardly rectifying potassium channel KCNH2 (Homo sapiens) (UniProt Q12809). The assay is described as follows: Human Ether-a-go-go-Related Gene (hERG) channel small molecule antagonists: fluorescence cell-based qHTS assay (AID 1671200). Note: nearly all actives have a fitted effect of over 50% in size. As to conditions: hERG-U2OS cells, FluxOR thallium flux fluorescence; series mostly up to 76.8 µM. In outline: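 Read-out: thallium influx as a surrogate for potassium, tracked as fluorescence (480 nm ex/540 nm em) every second for 2 min after Stimulus Buffer addition in dye-loaded hERG-U2OS cells.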

Values joined by “and” are separate entries in the source; they are usually repeats but may differ in a detail not shown here. Equal entries are not always repeated. Records with an inconclusive call do not appear. The source holds several records for some structures; these can differ, active in one and inactive in another. Active and inactive are the calls of the source. Calls come from the whole dose curve; as a rule, active = well fitted curve in the direction sought with a large enough effect in the repeat runs; inconclusive = weak or mixed curves; inactive = no such curve, though single readings can be large; an effect the other way counts as inactive or inconclusive.
Potency is the fitted concentration of half-maximal effect.

Sequence of Voltage-gated inwardly rectifying potassium channel KCNH2 (Homo sapiens) (Q12809 whole entry, looked up): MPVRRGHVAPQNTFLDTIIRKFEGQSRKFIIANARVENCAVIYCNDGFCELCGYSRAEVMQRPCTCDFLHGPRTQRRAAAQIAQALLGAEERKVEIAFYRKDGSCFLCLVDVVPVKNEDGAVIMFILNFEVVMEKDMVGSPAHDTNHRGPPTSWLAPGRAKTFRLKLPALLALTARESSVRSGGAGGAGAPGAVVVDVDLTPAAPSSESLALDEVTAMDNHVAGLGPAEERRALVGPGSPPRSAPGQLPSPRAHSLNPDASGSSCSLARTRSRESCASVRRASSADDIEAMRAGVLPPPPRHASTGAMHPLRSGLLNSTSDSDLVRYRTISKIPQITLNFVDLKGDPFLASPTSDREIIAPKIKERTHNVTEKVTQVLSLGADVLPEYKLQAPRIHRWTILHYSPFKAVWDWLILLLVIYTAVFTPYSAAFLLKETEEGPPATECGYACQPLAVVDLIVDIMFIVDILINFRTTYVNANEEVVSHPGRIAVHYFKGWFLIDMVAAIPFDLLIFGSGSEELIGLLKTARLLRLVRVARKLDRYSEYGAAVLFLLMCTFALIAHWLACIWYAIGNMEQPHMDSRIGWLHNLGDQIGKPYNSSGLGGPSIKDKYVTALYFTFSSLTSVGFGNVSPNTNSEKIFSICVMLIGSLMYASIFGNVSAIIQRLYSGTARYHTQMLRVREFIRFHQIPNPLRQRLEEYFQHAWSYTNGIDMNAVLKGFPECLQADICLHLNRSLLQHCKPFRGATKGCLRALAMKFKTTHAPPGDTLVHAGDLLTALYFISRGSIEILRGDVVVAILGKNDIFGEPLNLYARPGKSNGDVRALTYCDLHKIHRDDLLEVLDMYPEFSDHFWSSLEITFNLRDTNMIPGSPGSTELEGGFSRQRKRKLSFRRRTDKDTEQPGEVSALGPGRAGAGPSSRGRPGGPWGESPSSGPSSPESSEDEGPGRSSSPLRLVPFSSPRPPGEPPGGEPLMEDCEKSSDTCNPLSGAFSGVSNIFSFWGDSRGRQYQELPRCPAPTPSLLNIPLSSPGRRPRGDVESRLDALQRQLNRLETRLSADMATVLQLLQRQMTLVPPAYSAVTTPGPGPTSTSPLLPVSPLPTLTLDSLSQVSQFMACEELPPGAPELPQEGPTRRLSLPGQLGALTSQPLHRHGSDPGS
Sequence of Cytochrome P450 2C9 (Homo sapiens) (P11712 whole entry, looked up): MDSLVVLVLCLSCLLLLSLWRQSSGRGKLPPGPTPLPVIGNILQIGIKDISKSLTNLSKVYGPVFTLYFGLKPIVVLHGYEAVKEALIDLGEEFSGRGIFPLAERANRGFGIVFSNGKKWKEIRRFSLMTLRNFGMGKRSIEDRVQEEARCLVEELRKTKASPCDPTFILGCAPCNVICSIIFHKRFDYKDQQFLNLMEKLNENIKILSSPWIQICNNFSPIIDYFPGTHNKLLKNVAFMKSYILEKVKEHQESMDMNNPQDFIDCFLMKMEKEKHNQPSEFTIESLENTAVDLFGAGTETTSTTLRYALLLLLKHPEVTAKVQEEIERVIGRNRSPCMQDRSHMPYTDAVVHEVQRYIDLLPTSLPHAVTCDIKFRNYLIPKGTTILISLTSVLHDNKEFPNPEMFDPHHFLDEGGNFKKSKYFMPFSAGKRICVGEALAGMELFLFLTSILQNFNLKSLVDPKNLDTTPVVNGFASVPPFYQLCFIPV
Sequence of Cytochrome P450 1A2 (Homo sapiens) (P05177 whole entry, looked up): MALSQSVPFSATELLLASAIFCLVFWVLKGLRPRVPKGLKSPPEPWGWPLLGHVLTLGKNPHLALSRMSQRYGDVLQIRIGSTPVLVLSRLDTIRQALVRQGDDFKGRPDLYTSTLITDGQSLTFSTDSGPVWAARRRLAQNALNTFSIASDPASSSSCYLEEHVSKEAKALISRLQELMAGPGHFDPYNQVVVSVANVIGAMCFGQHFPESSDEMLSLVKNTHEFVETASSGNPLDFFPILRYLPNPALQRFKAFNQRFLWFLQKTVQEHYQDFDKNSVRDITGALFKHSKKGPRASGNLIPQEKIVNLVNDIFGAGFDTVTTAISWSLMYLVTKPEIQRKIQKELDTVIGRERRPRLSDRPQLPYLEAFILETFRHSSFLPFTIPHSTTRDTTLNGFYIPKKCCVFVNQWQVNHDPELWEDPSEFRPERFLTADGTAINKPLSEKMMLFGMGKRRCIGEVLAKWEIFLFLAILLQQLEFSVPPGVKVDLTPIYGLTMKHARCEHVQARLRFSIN
Sequence of Cytochrome P450 2C19 (Homo sapiens) (P33261 whole entry, looked up): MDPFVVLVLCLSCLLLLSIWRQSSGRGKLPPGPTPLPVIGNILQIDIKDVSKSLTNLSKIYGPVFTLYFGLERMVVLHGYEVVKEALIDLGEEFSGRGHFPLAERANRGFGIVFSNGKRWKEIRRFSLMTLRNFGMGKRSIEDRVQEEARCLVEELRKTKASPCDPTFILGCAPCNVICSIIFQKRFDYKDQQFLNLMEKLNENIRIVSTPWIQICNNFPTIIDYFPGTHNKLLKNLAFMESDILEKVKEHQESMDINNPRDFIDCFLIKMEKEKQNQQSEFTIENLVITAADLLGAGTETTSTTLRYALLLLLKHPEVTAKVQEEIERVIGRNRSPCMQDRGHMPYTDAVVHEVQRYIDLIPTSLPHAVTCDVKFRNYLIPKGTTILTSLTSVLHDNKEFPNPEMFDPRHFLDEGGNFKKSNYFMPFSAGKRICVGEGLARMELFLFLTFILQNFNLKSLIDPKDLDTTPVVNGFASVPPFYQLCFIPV

Take `Cc1ccc2c(n1)Oc1ccc(C(C)C(=O)OCC(=O)N(C)C)cc1C2` (stereo not given): the results for the Potency in assay [1] and in assay [2] were 17.4 µM (active) and 21.9 µM (active), respectively. For the same molecule, the Potency entry in assay [3] and in assay [4] was “inactive” in each case.

As to `O=C(COc1ccc(Cl)cc1)N1CCN(Cc2ccc3c(c2)OCO3)CC1`, the Potency in assay [1] is 17.8 µM (active) and 17.4 µM (active); in assay [2] it was 28.3 µM (active) and 13.8 µM (active); in assay [3], 28.3 µM (active) and 17.4 µM (active); in assay [4] it was 19.5 µM (active) and 8.49 µM (active).

For `CN(C)CCC=C1c2ccccc2CCc2ccccc21`, in assay [1], the Potency is 7.97 µM (active) and 31.7 µM (active). In addition, the Potency entry in assay [2] and in assay [3] was “inactive” in each case.

As to `C=C(C)C1CC=C(C)CC1` (stereo not given), the Potency result in assay [1], in assay [2], in assay [3] and in assay [4] was “inactive” in each case.

As to `COC(=O)Nc1nc2ccc(S(=O)c3ccccc3)cc2[nH]1` (stereo not given), the Potency in assay [1] was 79.6 µM (active) and inactive; in assay [3], 28.2 µM (active) and 17.4 µM (active). For the same molecule, the Potency entry in assay [2] and in assay [4] was “inactive” in each case.

Consider `C#C[C@]1(O)CC[C@H]2[C@@H]3CCc4cc(OC)ccc4[C@H]3CC[C@@]21C`, for which the Potency is 3.56 µM (active) and 2.19 µM (active) in assay [1]; 5.64 µM (active) and 6.92 µM (active) in assay [2]; 7.1 µM (active) and 9.77 µM (active) in assay [3]. Further, the Potency entry in assay [4] was “inactive”.

Turning to `CC1=CCC(C(C)(C)O)CC1` (stereo not given), the Potency entry in assay [1], in assay [2], in assay [3] and in assay [4] was “inactive” in each case.

`CN1C(C(=O)Nc2ccccn2)=C(O)c2ccccc2S1(=O)=O`: the Potency entry in assay [1], in assay [3] and in assay [4] was “inactive” throughout. The Potency in assay [2] was 12.7 µM (active) and 13.8 µM (active).

On to `Nc1ccc(Nc2ccccc2)cc1`, for which the Potency in assay [1] was 24.9 µM (active) and 10 µM (active) and 12.6 µM (active); in assay [2] it was 15.7 µM (active) and 25.2 µM (active) and 10 µM (active); in assay [3] it was 35.2 µM (active) and 35.6 µM (active) and 31.7 µM (active). In addition, in assay [4], the Potency result was “inactive”.
